Source: PubChem BioAssay (NCI)
Compounds without any hit were thinned out: in the full panel of roughly 83,000, 20% have a hit.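 Values shown are percent growth following 48 h exposure of cells in 96-well plates to a single concentration of compound; below 10 was considered active.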 Values without a mark were called inactive. Calls of active or inactive are those of the source.

Key:
Test in all cases: NCI-60 one-dose screen, 48 h (100 = growth as untreated, 0 = no growth, -100 = all killed)
Details in all cases: 10 µM unless noted
NCI-H23 lung = tested on: NCI-H23 lung
NCI-H226 lung = tested on: NCI-H226 lung
NCI-H322M lung = tested on: NCI-H322M lung
HOP-62 NSCLC = tested on: HOP-62 NSCLC
NCI-H460 lung = tested on: NCI-H460 lung
HOP-92 NSCLC = tested on: HOP-92 NSCLC
NCI-H522 lung = tested on: NCI-H522 lung
A549/ATCC NSCLC = tested on: A549/ATCC NSCLC
786-0 renal = tested on: 786-0 renal
COLO 205 colon = tested on: COLO 205 colon
DU-145 prostate = tested on: DU-145 prostate
K-562 leukemia = tested on: K-562 leukemia
MALME-3M melanoma = tested on: MALME-3M melanoma
MDA-MB-231 breast = tested on: MDA-MB-231 breast
RXF 393 renal = tested on: RXF 393 renal
SF-268 CNS = tested on: SF-268 CNS
SF-295 CNS = tested on: SF-295 CNS
SF-539 CNS = tested on: SF-539 CNS
UACC-257 melanoma = tested on: UACC-257 melanoma
M14 melanoma = tested on: M14 melanoma

| SMILES | growth (NCI-H23 lung) | growth (NCI-H226 lung) | growth (NCI-H322M lung) | growth (HOP-62 NSCLC) | growth (NCI-H460 lung) | growth (HOP-92 NSCLC) | growth (NCI-H522 lung) | growth (A549/ATCC NSCLC) | growth (786-0 renal) | growth (COLO 205 colon) | growth (DU-145 prostate) | growth (K-562 leukemia) | growth (MALME-3M melanoma) | growth (MDA-MB-231 breast) | growth (RXF 393 renal) | growth (SF-268 CNS) | growth (SF-295 CNS) | growth (SF-539 CNS) | growth (UACC-257 melanoma) | growth (M14 melanoma) |
| --- | --- | --- | --- | --- | --- | --- | --- | --- | --- | --- | --- | --- | --- | --- | --- | --- | --- | --- | --- | --- |
| COc1cccc(NCc2nnc(Nc3ccc(Cl)cc3)c3ccccc23)c1 | 2.05% (active) | -22.9% (active) | 3.32% (active) | -17.1% (active) | 0.101% (active) | -32.8% (active) | -43.8% (active) | 2.56% (active) | -5.76% (active) | -22.2% (active) | 8.3% (active) | 2.2% (active) | -22% (active) | -27.1% (active) | -11.6% (active) | 2.52% (active) | -22.6% (active) | -10.2% (active) | -39.7% (active) | -15.7% (active) |
| COc1cccc(Nc2ncnc3cc(NC(=O)CCl)ccc23)c1 | -50.9% (active) | -48.3% (active) | 37.5% | -89.8% (active) | -72.7% (active) | -74.8% (active) | -77.4% (active) | -27.7% (active) | -89.7% (active) | -90% (active) | -74% (active) | -9.78% (active) | -85.3% (active) | -69.4% (active) | -90.2% (active) | -57.5% (active) | -19% (active) | -89.1% (active) | 14% | -78.4% (active) |
| CCN1C(=O)N(CC)C2C1NC(=S)N2/N=C/c1ccc(C(F)(F)F)cc1 (stereo unspecified) | 79.8% | 74.2% | 82.5% | 71.2% | 75.6% | 50.6% | 48.2% | 39.8% | 79.7% | 80.7% | 90.5% | 37% | 44.1% | 66.2% | 52.6% | 77.7% | 66.3% | 79.8% | 78.9% | 53.4% |
| CN(Cc1cnc2nc(N)nc(N)c2n1)c1ccc(C(=O)NC(CCC(=O)O)C(=O)O)cc1Br (stereo unspecified) | 31.3% | 48.4% | 69.6% | 33.5% | 16.7% | 59.6% | 43.8% | 26% | 15.8% | 36.3% | 25.2% | 31.1% | 98.1% | 60.2% | 58.6% | 34.4% | 27% | 6.95% (active) | 59.4% | 30.9% |
| CCN(CC)CCN1C(=O)c2c(c(C)c3c(oc4ccc(OC)cc43)c2C)C1=O | 97.9% | 14.3% | 95.2% | 93.7% | 74.3% | 84.7% | 95% | 94.5% | -30% (active) | 96.1% | 94.1% | 90.5% | 91.9% | 96.3% | 82.2% | 94.9% | 105% | 94.1% | 101% | 103% |
| CS(=O)(=O)c1nnc(-c2ccccc2)s1 | 99.4% | 113% | 111% | 85.5% | 111% | 103% | 11.6% | 87.1% | 88.7% |  | 88% | 78.4% | 88.1% | 101% | 110% | 94.8% | 106% | 106% | 91% | 74% |
| COc1ccc(C(=S)N2CCN(c3ccc(Cl)cc3)CC2)cc1 | 101% | 96% | 89.3% | 97.8% | 105% | 89.9% | 75.6% | 84% | 92.5% |  | 113% | 88% | 125% | 76.7% | 126% | 100% | 117% | 102% | 96.1% | 99.7% |
| O=C1c2cccc3cccc(c23)C(=O)N1C/C=C/c1ccc2c3c(cccc13)C(=O)N(CCO)C2=O | 69.6% | 58.3% | 62.9% | 70.6% | 72.6% | 2.53% (active) | 89.2% | 81.2% | 84.4% |  | 70.4% | 79.9% | 75.5% | 62.1% | 27.9% | 87.7% | 76.5% | 72.7% | 79.8% |  |
